# Measurements published in PubChem BioAssay (NCI).
# The panel holds about 83,000 compounds, 20% with a hit somewhere; the sample as a whole holds those more often.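 96-well plates, one dose, 48 hours. Percent growth reported; active if below 10.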 Unmarked numbers belong to inactive results. Active and inactive are the calls of the source.
# Assays:
# Assay in all cases: NCI-60 one-dose screen, 48 h (100 = growth as untreated, 0 = no growth, -100 = all killed)
# Conditions in all cases: 10 µM unless noted
# SK-MEL-2 melanoma = tested on: SK-MEL-2 melanoma
# EKVX NSCLC = tested on: EKVX NSCLC
# SN12C renal = tested on: SN12C renal
# UO-31 renal = tested on: UO-31 renal
# TK-10 renal = tested on: TK-10 renal
# ACHN renal = tested on: ACHN renal
# CAKI-1 renal = tested on: CAKI-1 renal
# A498 renal = tested on: A498 renal
# CCRF-CEM leukemia = tested on: CCRF-CEM leukemia
# MOLT-4 leukemia = tested on: MOLT-4 leukemia
Compound,growth (SK-MEL-2 melanoma),growth (EKVX NSCLC),growth (SN12C renal),growth (UO-31 renal),growth (TK-10 renal),growth (ACHN renal),growth (CAKI-1 renal),growth (A498 renal),growth (CCRF-CEM leukemia),growth (MOLT-4 leukemia)
CCn1cc2c(cc1=O)-c1nc3ccccc3c3ccnc(c13)C2=O,62.3%,87.8%,16.5%,42.5%,86.1%,10.1%,60%,81.7%,104%,80.6%
O=C(/C=C/c1cc2ccccc2[nH]c1=O)/C=C/c1cc2ccccc2[nH]c1=O,54%,47.3%,23.8%,-83.8% (active),-14.8% (active),-11.2% (active),31.9%,30.4%,17.8%,31.6%
COc1cccc(-c2cn3c(ccc4ccccc43)n2)c1,22.1%,20.8%,40.2%,37.2%,88.8%,40.1%,32.4%,-3.78% (active),26.6%,48.7%
CCOC(=O)CC(=O)c1c(C)cc(C)cc1C,93.4%,105%,94.1%,92.9%,116%,83.7%,97%,96.8%,90.9%,78.7%
O=C(Nc1nc(-c2ccccc2)cc(-c2ccc(Cl)cc2)n1)c1ccncc1,98.8%,82.3%,104%,70.8%,107%,97.4%,77.7%,71.5%,98.3%,93%
CC[C@@H](C)OC(=O)c1nn(C(C)=O)c2ccccc12,107%,101%,102%,92.9%,105%,108%,97.8%,99.2%,103%,123%
O=C(CO[N+](=O)[O-])Nc1ccc(C(=O)/C=C/c2ccc3c(c2)OCO3)cc1,119%,99.7%,95.4%,77.1%,111%,99.2%,93%,107%,70%,99.7%
CC(C)(C)n1cc(-c2ccnc(NCCCNS(=O)(=O)c3cccc4ccccc34)c2)c(-c2cccc(O)c2)n1,30.1%,42.3%,36.7%,44.8%,74.8%,36.7%,40.4%,48%,22.1%,7.2% (active)
CC/C(Cc1ccccc1)=C(\c1ccc(OCCN2CCCC2)cc1)c1ccc(OC(C)=O)cc1,104%,80.3%,83.4%,72.3%,88.7%,89.7%,86.6%,87.9%,88.1%,55.2%
C=C1CCC2C3(C)COC(c4cccc(Cl)c4)OC3CCC2(C)C1/C=C/C1=CCOC1=O (stereo not given),85.6%,35.2%,87.2%,38.8%,88.3%,71.5%,70.6%,64.5%,48.4%,33.2%
CCN(CC)CCCNc1cc(OC)cc2nc3cc(Cl)ccc3nc12,3.9% (active),0.555% (active),13.1%,-86.7% (active),-15.5% (active),3.95% (active),-78.7% (active),14.3%,19.9%,-26.2% (active)
COc1ccc(C/C(C)=C(\c2ccc(OCCN3CCCCCC3)cc2)c2ccc(OC(=O)C3CCCCC3)cc2)cc1,82.1%,83.5%,57.1%,38.6%,86.4%,80.8%,86.7%,80.4%,49.7%,32.3%
O=C1/C(=C\c2cn(C(=O)c3ccc(Cl)cc3)c3ccccc23)c2ccccc2N1c1c(Cl)cccc1Cl,103%,97.8%,89.5%,77%,119%,97.6%,86.4%,103%,111%,89.6%
Cc1cc(N/N=C/c2nc(-c3ccc(Cl)cc3)oc2C)c2cc(Cl)ccc2n1,104%,92%,-5.24% (active),21.2%,30.5%,63.4%,90.2%,86.9%,-24.3% (active),-20.7% (active)
O=C(/C=C\c1cccc([N+](=O)[O-])c1)c1ccccc1,100%,96.9%,97.2%,-64.5% (active),68.1%,-50.1% (active),84.4%,91.4%,-23.9% (active),18.9%
Oc1cc(O)c2c(=S)cc(-c3ccc(Cl)cc3)oc2c1,4.4% (active),70.2%,25.5%,18%,58.9%,23.6%,76.5%,59.1%,15.8%,24.1%
Brc1cccc(-c2cc(-c3ccc4c(c3)OCCO4)[nH]n2)c1,35.8% [25 µM],20.3% [25 µM],33.7% [25 µM],35% [25 µM],59% [25 µM],41.4% [25 µM],25.7% [25 µM],7.77% [25 µM] (active),19.5% [25 µM],50.4% [25 µM]
COc1cc(OC)c(/C=C/S(=O)(=O)Cc2ccc(OC)c(N)n2)c(OC)c1,8.32% (active),37.3%,24.3%,31.9%,33.7%,28.3%,25.5%,-1.72% (active),9.98% (active),2.56% (active)
O=[N+]([O-])c1cccc(-c2nc3sccn3c2-c2ccnc(NCCNS(=O)(=O)c3ccc(C(F)(F)F)cc3)n2)c1,26.9%,39.5%,33%,17.3%,57.9%,22.5%,30.3%,36.6%,20.2%,18.2%
O=C([C@@H](COCc1ccccc1)N1C(=O)[C@@H](N2C(=O)OC[C@@H]2c2ccccc2)[C@H]1/C=C/c1ccccc1)N1CCC(CCN2CCCCC2)CC1,71.7%,93.1%,83.4%,69.3%,59.8%,99%,99.9%,50.1%,95.4%,62.8%
C[C@@H]1CCC2=C(CCC[C@]2(C)C(=O)O)[C@@]1(C)CCc1ccoc1,92.1%,101%,89.6%,87.7%,92.3%,101%,99.6%,83.3%,102%,113%
C[C@]12C[C@@H](c3ccoc3)OC(=O)[C@@H]1CC[C@]1(C)[C@@H]2CC[C@@H](O)[C@]1(C)O,74.7%,57.5%,64.1%,75.5%,65%,76.1%,88.2%,19.8%,69.3%,67.3%
COc1ccc(S(=O)(=O)NCCCNc2cc(-c3c(-c4cccc(OC)c4)nc4sccn34)ccn2)cc1,53.3%,48.4%,36%,18%,73.4%,33.2%,32%,36.7%,26.5%,19.2%
CCN(CC)CCCCNc1ccc(NCCCCN(CC)CC)c2c1C(=O)c1ccccc1C2=O,105%,100%,84.1%,62.3%,57.8%,88.4%,81.5%,110%,78.6%,62.9%
CCCNc1nc(SC)nc(-c2cccc(N)c2)c1C#N,111%,82.6%,90.1%,76.8%,150%,97.7%,73%,72.4%,108%,101%
Cc1cc(=O)oc2cc(Oc3nc(-c4cccs4)cn4c(-c5cccs5)cnc34)ccc12,69%,64%,73.8%,60.3%,53.9%,57.3%,67.8%,64.4%,94.6%,78.7%
